The list is not random: actives were taken first. Their share in the collection is about 9.5%.
RE007 growth inh = less growth of the S. pombe RE007 Vpr strain; S. pombe RE007 Vpr strain, BacTiter-Glo ATP luminescence, 24 h; Potency, µM (doses to about 92.2 µM), for the others: at the top dose activity change, negative = less growth, most hits filed as inhibitors; 0.21% of 360,000 active; AID 651644; active = well fitted falling curve with a large enough effect; inconclusive = small, poorly fitted or top-dose-only effect; inactive = no such curve, though single readings can be large or run the other way; also: % is scaled to controls: 0 for no effect and ±100 for the full control effect; nearly all actives have a fitted effect of over 50% in size
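Fission yeast RE007 carrying one integrated HIV-1 vpr copy, seeded at OD 0.01 in PMG+AL medium with 23 nL pinned compound. Grown 24 h at 30 degrees; viability read by BacTiter-Glo luminescence after 5 min.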
Pf growth 96h = inhibits malaria parasite growth, 96 h. AID 504834. Potency, µM (doses to about 28.7 µM), for inactives: at the highest dose activity change, negative = inhibition, most hits filed as inhibitors. 6.9% of 320,000 active. P. falciparum luciferase reporter growth, 96 h; active = well fitted inhibition curve with a large enough effect; inconclusive = small, poorly fitted or top-dose-only effect, or another doubt; inactive = no such curve, though single readings can be large or run the other way; also: % is scaled to controls: 0 for no effect and ±100 for the full control effect
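Delayed-death screen, second-generation endpoint: infected erythrocytes, 2% hematocrit, 0.05% parasitemia final; 96 hours at 37 C, 5% CO2; luciferase detection reagent; luminescence decrease equals reduced growth.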
SARS PLpro yeast = SARS-CoV PLP inhibition in yeast; S. cerevisiae expressing SARS-CoV PLpro, growth rescue; Potency, µM (series often up to 32.9 µM), inactives show top-dose activity, positive = growth rescue, most hits filed as activators; 0.19% of 330,000 active; AID 485353; also: 0% is about no effect; nearly all actives have a fitted effect of over 55% in size
Pf growth 48h = P. falciparum growth inhibition at 48 hours (one generation). P. falciparum luciferase growth in erythrocytes, 48 h. Potency, µM (top dose mostly 28.7 µM), for the others: at the highest dose activity change, negative = inhibition, hits mostly inhibitors. 5.9% of 310,000 active. AID 504832; active = well fitted inhibition curve with a large enough effect; inconclusive = small, poorly fitted or top-dose-only effect, or another doubt; inactive = no such curve, though single readings can be large or run the other way; also: % is scaled to controls: 0 for no effect and ±100 for the full control effect
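Growth was read as firefly luciferase luminescence after a 48 h, 37 C, 5% CO2 exposure of compounds to reporter-bearing P. falciparum cultures (0.1% parasitemia, 2% hematocrit final) in Albumax-supplemented RPMI 1640.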
NS1 function inh = inhibitors of influenza NS1 protein function; Potency, µM (top dose mostly 46.1 µM), for inactives: top-dose activity, positive = more growth; 0.4% of 270,000 active; also: actives are rising curves; nearly all actives have a fitted effect of over 50% in size
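In this qHTS, NS1 from influenza A is expressed in budding yeast, where it slows growth. Cells are switched from glucose to 2% galactose medium (pH 6.0, -URA), treated with compound, and growth recovery is read at OD600.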
Starred values were filed as active, the others as inactive; i = inactive; u = inconclusive; x = no result given; [ ] = remark or other dose. Unless noted, calls follow the shape of the full dose curve. Potency is read from the fitted curve at half-maximal effect.

SMILES | RE007 growth inh | Pf growth 96h | SARS PLpro yeast | Pf growth 48h | NS1 function inh
COc1ccc(CC(NC(C)=O)C(=O)NC2CCN(C(=O)C3CCCCC3)CC2)cc1OC (stereo not drawn) | 4% | 30% | -1% | 7% | 1%
Cc1cccc(CN2CCN(C(=O)Cc3ccccc3)CC2)c1 | 12% | u | -6% | u | -6%
O=C(CN1C(=O)N/C(=C\c2ccccc2OCc2ccc(C(=O)O)cc2)C1=O)Nc1ccc(F)cc1 | 5% | 5.2µM* | 2% | 8% | 3%
CC1CCN(C(=O)c2ccc(NC(=O)C3CCCO3)cc2)CC1 (stereo not drawn) | 11% | 15µM* | 0% | 13% | -8%
N/C(=N\OC(=O)C(c1ccccc1)c1ccccc1)c1cccnc1 | 16% | 10µM* | -27% | u | -105%
Cc1ccc(Cn2ccc(NC(=O)c3cc(-c4ccccc4)on3)n2)cc1 | -29% | i | 4% | 9.3µM* | 0%
CN1C(=O)C(=Cc2ccc(OCCN(C)c3ccccn3)cc2)C(=O)N(C)C1=O | 1% | 26% | 0% | 236% | x
COc1ccc(N(CC(=O)NCc2ccco2)S(=O)(=O)c2ccccc2)cc1 | -6% | 6.6µM* | 1% | -11% | 0%
CCO[C@@H]1OC(C(=O)N2CCN(Cc3ccc4c(c3)OCO4)CC2)=C[C@H](c2ccc(Br)cc2)[C@H]1CCCO | -12% | 4.1µM* | 0% | 1.3µM* | -13%
O=C(NCC(=O)N1CCc2ccccc2C1)c1ccccc1Cl | 18% | 76% | -2% | 15%[0.00184 µM] | -4%
COc1ccccc1N(CC(=O)Nc1ccccc1C(=O)NCC(C)C)S(C)(=O)=O | 11% | x | 4% | 8.3µM* | -4%
COc1ccc(NC(=S)N2CCN(S(=O)(=O)c3ccc(F)cc3)CC2)cc1OC | 1% | 8% | 4% | u | 2%
COc1ccc(NN=Nc2ccc([N+](=O)[O-])cc2)cc1 | 0% | 113% | 6% | 191% | -6%
c1ccc(C[n+]2cccc(-c3ccccc3)c2)cc1 | -4% | 0.66µM* | 2% | 2.1µM* | 9%
CCOC(=O)CN1C(=O)C(=O)N(Cc2ccccc2F)C1=O | 1% | -10% | 15% | -1% | 3%
CS(=O)(=O)c1ccc2nc(NC(=O)CCNC(=O)c3ccc(Cl)cc3)sc2c1 | 1% | 4.1µM* | 0% | -40% | x
Cc1ccc(S(=O)(=O)NCc2ccncc2)cc1 | 5% | 4% | 1% | x | 5%
CCc1[nH]nc(C(=O)N/N=C/c2ccncc2)c1C | -13% | 125% | 4% | 71% | 7%
CCCOc1ccc(/C=N/NC(=S)Nc2ccccc2[N+](=O)[O-])c(O)c1 | 5% | u | 10µM* | 2.6µM* | 21%
CCCCOc1ccc(C(=O)NCC(=O)NNC(=O)c2ccco2)cc1 | -2% | x | -3% | x | x
CC(=O)Nc1ccc(/C(C)=N/Nc2nc(N3CCOCC3)nc(N3CCOCC3)n2)cc1 | 4% | 9% | 1% | 1% | x
CN(CC(=O)Nc1ccc(Cl)c(Cl)c1)C1CCCCC1 | -24% | -4% | -1% | 30% | -5%
COc1cc(/C=C2/CC/C(=C/c3ccc(O)c(OC)c3)C2=O)ccc1O | 21% | u | -1% | 3.3µM* | u
Cc1cc(C)c(S(=O)(=O)N2CCCCC2CCNC(=O)C(=O)NCc2ccccn2)c(C)c1 (stereo not drawn) | 19% | u | -2% | u | x
Cc1cn([C@H]2C[C@H](O)[C@@H](/C=C/C(=O)NCCN3CCCCC3)O2)c(=O)[nH]c1=O | 10% | x | x | x | x
SMILES | RE007 growth inh | Pf growth 96h | SARS PLpro yeast | Pf growth 48h | NS1 function inh
CCC(=O)NC(c1cccs1)c1cc([N+](=O)[O-])c2cccnc2c1OC (stereo not drawn) | x | 2% | -1% | -7% | x
CC(C)CNc1nc(N)c([N+](=O)[O-])c(NCC2CCCO2)n1 (stereo not drawn) | -23% | 12µM* | -4% | u | -10%
O=C1/C(=C\c2ccc(O)c(O)c2)SC(=S)N1Cc1ccccc1 | u | 33% | -11% | 13µM* | -61%
COc1ccc(C(=O)N2CCCC(Nc3ccc(C)c(C)c3)C2)cc1F (stereo not drawn) | -3% | u | -5% | -3% | -18%
COc1ccc(C(=O)N2CCc3cc4c(cc3C2C)OCCCO4)cc1 (stereo not drawn) | 13% | 13µM* | 3% | u | -25%
C[C@@H]1CC=C[C@H]2[C@H]1C(=O)N(Cc1ccccc1)[C@H]2c1ccc2ccccc2c1Br | 1% | u | -4% | 10µM* | -35%
O=C(C1=C[C@H](C2CCCCC2)C[C@H](OCCCCO)O1)N1CCN(Cc2ccc3c(c2)OCO3)CC1 | -9% | 5.9µM* | 0% | 12µM* | -8%
O=C(COC(=O)c1ccc(S(=O)(=O)C(F)F)cc1)Nc1ccccc1C(=O)NC1CC1 | -8% | -11% | 8% | 12% | x
COc1ccccc1C(=O)NC(=O)COC(=O)Cn1cnc2c1c(=O)n(C)c(=O)n2C | -9% | 16% | -4% | 9% | x
CC(C)C(=O)NC(c1ccc([N+](=O)[O-])cc1)c1c(O)ccc2ccccc12 (stereo not drawn) | 12% | 2.6µM* | 5% | 1.9µM* | 2%
CC1CCCC(C)N1S(=O)(=O)c1ccc(NC(=O)CCn2cnc3ccccc3c2=O)cc1 (stereo not drawn) | -12% | x | -13% | 13µM* | -4%
COc1ccc(-c2csc(N3CCN(c4cc5c(cc4Cl)nc(-c4ccncc4)n5CCOCCO)CC3)n2)cc1 | -12% | 3.7µM* | -9% | u | 21%
Cc1cc(N)n(-c2ccc(S(=O)(=O)c3ccc(C(C)C)cc3)cc2)n1 | -15% | 19% | -1% | 13% | x
Cn1nc(C(=O)Nc2ccc3c(c2)OCO3)c2ccccc2c1=O | 14% | u | -1% | 35% | -4%
O=C(C1=C[C@H](c2ccc(Br)cc2)C[C@H](OCCCCO)O1)N1CCN(Cc2ccc3c(c2)OCO3)CC1 | -7% | 4.1µM* | 0% | 1.5µM* | -15%
COC(=O)c1ccccc1NC(=O)C1CC(=O)N(c2ccc(C)c(C)c2)C1 (stereo not drawn) | -13% | 4.1µM* | 3% | x | -24%
COC(=O)C1=C(c2ccc(OCc3ccccc3)cc2)C[C@@H]2CC[C@H]1N2C(=O)NCc1ccccc1 | -8% | u | 1% | 7.4µM* | x
CCOc1cc(C)c(Cl)cc1S(=O)(=O)N1CCCC1 | 12% | 0.93µM* | -5% | -16% | -8%
O=C(Nc1nc2ccccc2n1CCN1CCOCC1)c1ccccc1 | -7% | 0% | -4% | -28% | -4%
CN1CCN(c2ccccc2NC(=O)c2cc3ccccc3o2)CC1 | 13% | 4.7µM* | -2% | u | -32%
CC1(NC(=O)Cc2ccc(S(=O)(=O)N3CCOCC3)s2)CCS(=O)(=O)C1 (stereo not drawn) | -7% | 4% | -4% | u | x
O=C(CSc1nc(=O)n2ccccc2n1)NCc1ccccc1 | 1% | 5% | 3% | -10% | x
O=C(NCC(=O)N(CCc1ccccc1)C(C(=O)NC1CCCCC1)c1ccncc1)c1ccco1 (stereo not drawn) | -7% | 11% | 27% | u | -16%
O=C(O)CSc1nc2ccc(C(=O)c3ccccc3)cc2[nH]1 | 0% | u | 4% | 16% | 11%
CCN(CC(=O)Nc1ccc([N+](=O)[O-])cc1OC)c1ccccc1 | 10% | 9.3µM* | -13% | u | -11%

Screening data (PubChem BioAssay)
